Where “and” joins values, the source holds several entries; their conditions need not be identical. Equal entries are not always repeated. A structure can be active in one record and inactive in another. Calls of active or inactive are those of the source.
Tests used:
[1] = small molecules captured by biotinylated probe aFSTL3 – biochemical, small-molecule microarray, fluorescence 635/667, stem cell growth factor project, primary screen (AID 1064); settings: higher = more signal;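 also: measures binding of the biotinylated anti-FSTL3 antibody to printed compounds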
[2] = binders from COS7 lysate, DM2A8 probe, primary screen, torsin A project, cell lysate, small-molecule microarray, fluorescence 635/667 (AID 1065); settings: higher = more signal, COS7 lysate expressing mutant human TOR1A
[3] = small molecules captured by biotinylated probe aFGF2 – biochemical, small-molecule microarray, fluorescence 635/667, stem cell growth factor project, primary screen (AID 1067); settings: higher = more signal;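 also: measures binding of biotinylated aFGF2 protein to printed compounds on slides; z-score merges feature fluorescence and signal-to-noise across triplicate slides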
[4] = small molecules captured by biotinylated probe aFGF10 – biochemical, small-molecule microarray, fluorescence 635/667, stem cell growth factor project, primary screen (AID 1071); settings: higher = more signal;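 also: score merges 667 nm spot intensity and signal to noise from triplicate slides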
[5] = target: Neurogenic locus notch homolog protein 2 (Homo sapiens) (UniProt Q04721); assay: small molecules binding Notch2 protein – biochemical, small-molecule microarray, 635 nm fluorescence, stem cell growth factors, primary screen (AID 1073); settings: higher = more signal
[6] = target: Pro-neuregulin-1, membrane-bound isoform (Homo sapiens) (UniProt Q02297); assay: small molecules binding neuregulin-1 protein – biochemical, small-molecule microarray, fluorescence 635/667, psychiatric disease protein project, primary screen (AID 1075); settings: NRG1 binding, 635 nm fluorescence, higher = more signal;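 also: score combines 667 nm spot fluorescence with signal to noise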
[7] = system: Neuregulin-1 EGF-like domain; assay: small molecules binding NRG1 EGF domain – biochemical, small-molecule microarray, 635 nm fluorescence, primary screen (AID 1081); settings: higher = more signal;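 also: binding of the protein to compounds printed on small-molecule microarray slides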
[8] = FRG1 expression reporter modulators in myotubes – cell-based, C2C12 myotubes, firefly/Renilla luciferase, luminescence, FRG1 inhibition for FSHD, primary screen (AID 1084); settings: FRG1 promoter luciferase, higher = more signal, called active from +8 up or from −8 down
[9] = small molecules captured by biotinylated probe aFST – biochemical, small-molecule microarray, fluorescence 635/667, stem cell growth factor project, primary screen (AID 1086); settings: higher = more signal;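 also: score merges 667 nm fluorescence with signal-to-noise of each printed compound spot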
[10] = binders of probe aHhip on microarray, primary screen, stem cell growth factor project, biochemical, small-molecule microarray, fluorescence 635/667 (AID 1087); settings: higher = more signal;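 also: score merges spot fluorescence at 667nm with spot signal to noise ratio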
[11] = system: PRMT1 (protein arginine N-methyltransferase 1); assay: small molecules binding arginine methyltransferase PRMT1 – biochemical, small-molecule microarray, 635 nm fluorescence, primary screen (AID 1088); settings: higher = more signal;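 also: binding of Prmt1 protein to compounds spotted on small-molecule microarray slides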
[12] = growth effects on S. cerevisiae YJM789 – YJM789 clinical isolate, OD600, 24 h, basal, primary screen (AID 1089); settings: higher = more signal, called active from +8 up or from −8 down;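 also: growth of clinical yeast isolate S. cerevisiae YJM 789 seeded 1000 cells per well; test concentration not given here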
[13] = S. pombe growth modifiers, basal conditions – strain 972, OD600, 24 h, no modulator, primary screen (AID 1090);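 also: basal condition with compound alone and no growth modifier present; test concentration not given here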; settings: S. pombe 972 growth, higher = more signal, called active from +8 up or from −8 down
[14] = budding yeast growth modifiers under rapamycin – strain BY4716, OD600, 96 h, primary screen (AID 1091); also: test concentration not given here; settings: S. cerevisiae BY4716 + rapamycin, higher = more signal, called active from +8 up or from −8 down
[15] = target: Torsin-1A-interacting protein 2 (Homo sapiens) (UniProt Q8NFQ8); assay: small molecules binding lysate-expressed LULL1 – cell lysate, human LULL1 lysate, 635/667 nm fluorescence, primary screen (AID 1092); settings: small-molecule microarray, hLULL1 lysate binding, 635 nm fluorescence; higher = more signal;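 also: probe is lysate of COS7 cells overexpressing human LULL1; score merges per-feature 667 nm fluorescence with signal-to-noise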
[16] = optical density change of DRC41 E. coli – strain DRC41, OD650, 24 h, E. coli filamentation project, primary screen (AID 1093);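 also: MC1000 strain lacking acrAB efflux and sulA so SOS filamentation is blocked; test concentration not given here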; settings: E. coli DRC41 growth, higher = more signal, called active from +8 up or from −8 down
[17] = probe aLefty2 binding to arrayed compounds – biochemical, biotinylated probe, 635/667 nm fluorescence, primary screen (AID 1094); settings: small-molecule microarray, higher = more signal;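 also: score merges spot fluorescence near 667 nm with spot signal-to-noise ratio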
[18] = system: Noggin (protein binding on small-molecule microarray); assay: small molecules binding Noggin protein – biochemical, 635/667 nm fluorescence, primary screen (AID 1095); settings: 635 nm fluorescence, higher = more signal;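 also: score merges 667 nm feature fluorescence with signal to noise over triplicate slides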
[19] = target: Neurogenic locus notch homolog protein 3 (Homo sapiens) (UniProt Q9UM47); assay: small molecules binding NOTCH3 protein – biochemical, 635/667 nm fluorescence, primary screen (AID 1096); settings: small-molecule microarray, 635 nm fluorescence, higher = more signal
[20] = probe aEGFR binding to arrayed compounds – biochemical, biotinylated probe, 635/667 nm fluorescence, primary screen (AID 1097); settings: small-molecule microarray, higher = more signal;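 also: probe is a biotinylated anti-EGFR antibody binding compounds printed on slides; score combines fluorescence near 667 nm and signal to noise of each spot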

Neurogenic locus notch homolog protein 2 (Homo sapiens), sequence (Q04721 whole entry, looked up, canonical isoform): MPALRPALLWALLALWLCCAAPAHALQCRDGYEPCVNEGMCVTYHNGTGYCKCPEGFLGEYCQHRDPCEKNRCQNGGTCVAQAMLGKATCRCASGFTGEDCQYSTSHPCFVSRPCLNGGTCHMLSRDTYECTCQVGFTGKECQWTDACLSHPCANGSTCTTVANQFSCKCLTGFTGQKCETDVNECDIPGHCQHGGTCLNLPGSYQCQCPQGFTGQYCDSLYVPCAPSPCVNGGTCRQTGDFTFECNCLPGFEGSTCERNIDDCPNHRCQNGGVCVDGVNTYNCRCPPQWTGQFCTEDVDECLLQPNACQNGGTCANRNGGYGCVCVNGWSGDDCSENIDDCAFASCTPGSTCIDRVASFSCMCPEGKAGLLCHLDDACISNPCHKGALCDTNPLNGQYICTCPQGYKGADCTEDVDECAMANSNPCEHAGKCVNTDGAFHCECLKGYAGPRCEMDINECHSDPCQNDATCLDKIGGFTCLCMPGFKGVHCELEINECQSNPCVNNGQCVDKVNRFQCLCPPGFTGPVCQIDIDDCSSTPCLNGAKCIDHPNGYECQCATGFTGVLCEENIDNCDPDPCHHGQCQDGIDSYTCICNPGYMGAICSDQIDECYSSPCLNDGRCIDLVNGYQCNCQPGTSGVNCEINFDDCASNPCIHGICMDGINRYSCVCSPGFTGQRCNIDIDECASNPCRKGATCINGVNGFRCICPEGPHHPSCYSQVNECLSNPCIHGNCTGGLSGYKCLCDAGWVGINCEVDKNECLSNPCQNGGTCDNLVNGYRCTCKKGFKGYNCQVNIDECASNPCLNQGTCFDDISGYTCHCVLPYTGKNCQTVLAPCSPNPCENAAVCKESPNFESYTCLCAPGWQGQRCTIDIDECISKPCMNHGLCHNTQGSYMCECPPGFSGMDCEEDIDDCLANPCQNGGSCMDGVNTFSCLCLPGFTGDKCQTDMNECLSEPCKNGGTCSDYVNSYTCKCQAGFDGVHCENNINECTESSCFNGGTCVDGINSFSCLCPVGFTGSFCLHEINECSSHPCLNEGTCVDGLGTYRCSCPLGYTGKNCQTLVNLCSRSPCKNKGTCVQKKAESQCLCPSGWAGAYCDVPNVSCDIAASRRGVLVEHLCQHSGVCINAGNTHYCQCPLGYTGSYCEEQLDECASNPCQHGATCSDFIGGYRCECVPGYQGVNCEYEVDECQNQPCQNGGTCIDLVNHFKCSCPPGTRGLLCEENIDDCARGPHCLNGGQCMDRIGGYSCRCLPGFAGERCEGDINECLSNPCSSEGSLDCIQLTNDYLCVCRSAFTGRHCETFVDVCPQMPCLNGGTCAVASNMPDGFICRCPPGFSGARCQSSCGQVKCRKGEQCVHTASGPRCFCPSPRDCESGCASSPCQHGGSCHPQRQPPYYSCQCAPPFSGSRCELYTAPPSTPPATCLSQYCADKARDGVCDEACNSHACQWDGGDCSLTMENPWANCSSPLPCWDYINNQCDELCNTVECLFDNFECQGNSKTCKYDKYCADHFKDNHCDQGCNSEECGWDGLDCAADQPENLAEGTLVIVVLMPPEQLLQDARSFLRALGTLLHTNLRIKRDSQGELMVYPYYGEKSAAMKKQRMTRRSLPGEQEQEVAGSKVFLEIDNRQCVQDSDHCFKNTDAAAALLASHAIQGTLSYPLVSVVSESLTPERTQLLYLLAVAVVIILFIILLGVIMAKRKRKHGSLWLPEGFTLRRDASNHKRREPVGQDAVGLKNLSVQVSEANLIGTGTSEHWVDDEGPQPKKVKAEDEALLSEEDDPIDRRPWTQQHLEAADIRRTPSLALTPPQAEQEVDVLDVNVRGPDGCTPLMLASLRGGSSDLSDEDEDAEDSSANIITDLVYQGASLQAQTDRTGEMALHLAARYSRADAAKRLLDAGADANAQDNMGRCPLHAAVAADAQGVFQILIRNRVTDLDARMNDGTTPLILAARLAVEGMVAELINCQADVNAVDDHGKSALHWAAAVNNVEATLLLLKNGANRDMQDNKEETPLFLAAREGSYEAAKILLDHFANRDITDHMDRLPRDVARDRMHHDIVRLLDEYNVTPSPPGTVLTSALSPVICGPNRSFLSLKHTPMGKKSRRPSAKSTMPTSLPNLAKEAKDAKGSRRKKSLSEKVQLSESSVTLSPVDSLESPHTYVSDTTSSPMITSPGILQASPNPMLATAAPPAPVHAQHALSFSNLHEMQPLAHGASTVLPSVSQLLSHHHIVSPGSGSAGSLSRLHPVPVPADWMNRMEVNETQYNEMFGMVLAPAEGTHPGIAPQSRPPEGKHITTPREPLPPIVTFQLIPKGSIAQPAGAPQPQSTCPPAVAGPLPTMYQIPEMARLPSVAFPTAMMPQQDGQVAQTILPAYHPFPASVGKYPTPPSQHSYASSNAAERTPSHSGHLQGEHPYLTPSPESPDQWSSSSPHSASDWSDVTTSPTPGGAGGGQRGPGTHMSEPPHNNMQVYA
Torsin-1A-interacting protein 2 (Homo sapiens), sequence (Q8NFQ8 whole entry, looked up): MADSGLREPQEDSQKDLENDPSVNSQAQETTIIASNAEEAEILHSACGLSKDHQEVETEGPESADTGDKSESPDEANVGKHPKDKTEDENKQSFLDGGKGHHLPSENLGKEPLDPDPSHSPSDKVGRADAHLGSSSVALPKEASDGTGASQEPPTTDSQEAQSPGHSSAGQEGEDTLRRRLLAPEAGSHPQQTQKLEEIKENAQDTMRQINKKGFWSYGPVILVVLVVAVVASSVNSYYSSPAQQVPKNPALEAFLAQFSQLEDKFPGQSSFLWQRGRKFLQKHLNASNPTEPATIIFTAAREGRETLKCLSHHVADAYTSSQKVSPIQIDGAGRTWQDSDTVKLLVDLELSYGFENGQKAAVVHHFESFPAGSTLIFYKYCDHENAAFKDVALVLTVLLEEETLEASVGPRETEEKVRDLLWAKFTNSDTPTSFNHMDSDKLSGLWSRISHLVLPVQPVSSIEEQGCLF
Pro-neuregulin-1, membrane-bound isoform (Homo sapiens), sequence (Q02297 whole entry, looked up, the tested form may be a part, canonical isoform): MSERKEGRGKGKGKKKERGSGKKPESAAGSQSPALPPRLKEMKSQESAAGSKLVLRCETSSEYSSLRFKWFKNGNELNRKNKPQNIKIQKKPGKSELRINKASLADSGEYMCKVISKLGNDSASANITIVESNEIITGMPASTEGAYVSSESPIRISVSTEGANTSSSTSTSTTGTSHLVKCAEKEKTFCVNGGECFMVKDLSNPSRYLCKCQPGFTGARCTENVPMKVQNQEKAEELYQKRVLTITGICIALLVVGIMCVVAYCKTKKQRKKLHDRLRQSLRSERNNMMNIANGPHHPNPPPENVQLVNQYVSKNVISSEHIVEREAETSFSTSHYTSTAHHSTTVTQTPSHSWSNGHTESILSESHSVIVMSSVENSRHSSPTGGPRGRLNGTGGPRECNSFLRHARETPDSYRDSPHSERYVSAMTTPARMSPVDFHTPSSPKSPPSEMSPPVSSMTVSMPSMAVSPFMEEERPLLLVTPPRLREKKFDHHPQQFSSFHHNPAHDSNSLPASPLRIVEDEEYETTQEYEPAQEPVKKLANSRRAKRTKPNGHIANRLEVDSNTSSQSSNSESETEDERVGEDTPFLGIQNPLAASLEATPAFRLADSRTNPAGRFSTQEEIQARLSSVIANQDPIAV

Compound | composite z-score [1] | composite z-score [2] | composite z-score [3] | composite z-score [4] | composite z-score [5] | composite z-score [6] | composite z-score [7] | z-score [8] | composite z-score [9] | composite z-score [10] | composite z-score [11] | z-score [12] | z-score [13] | z-score [14] | composite z-score [15] | z-score [16] | composite z-score [17] | composite z-score [18] | composite z-score [19] | composite z-score [20]
CC(C)OC(=O)C=C1C[C@@H](c2cccc(C(F)(F)F)c2)O[C@@H](c2cccc(C(F)(F)F)c2)O1 | 0.0946 and 0.128 | 0.297 and 1.36 | 0.0043 and -0.13 | 0.884 and -0.153 | -0.27 and -0.628 | 1.13 and 0.36 | 1.01 and 1.08 | -0.0881 (inactive) and -0.227 (inactive) | -0.0032 and -0.598 | -0.236 and -0.253 | 0.97 and 1.25 | 0.104 (inactive) and -0.425 (inactive) | 0.63 (inactive) and 0.404 (inactive) | 0.938 (inactive) and 1.23 (inactive) | 2.98 and 2.18 | -0.889 (inactive) and -1.05 (inactive) | -0.143 and -0.177 | -0.696 and -1.07 | -0.534 and -0.875 | -0.254 and -0.243
CO[C@H]1COC(=O)CC=C[C@H](C)[C@H](OC)COC(=O)[C@@H](C)COC(=O)CC=C[C@@H]1C | -0.62 and -0.66 | 0.767 and 1.26 | -0.14 and -0.143 | -0.0016 and 0.149 | -0.178 and 0.182 | -0.73 and -0.518 | -0.104 and 0.0825 | -0.407 (inactive) and -1.3 (inactive) | -0.0446 and -0.0435 | -0.261 and -0.0645 | 0.65 and 1.07 | -0.23 (inactive) and -0.132 (inactive) | -0.121 (inactive) and -1.49 (inactive) | -0.324 (inactive) and -0.586 (inactive) | -0.0624 and -0.0356 | 0.432 (inactive) and 0.839 (inactive) | -0.177 and -0.239 | 0.74 and 1.2 | 0.327 and 0.287 | -0.143 and -0.103
C=C[C@H](C)[C@H](O)c1ccc(O)c2ccccc12 | 0.101 and 0.398 | 0.848 and -0.282 | -0.144 and -0.0541 | -0.737 and -0.0937 | -1.43 and -0.16 | -0.532 and -0.889 | 0.316 and -0.53 | -0.891 (inactive) and -0.971 (inactive) | -1.03 and -0.735 | -0.12 and -0.0994 | -0.0037 and -0.738 | -3.96 (inactive) and -3.22 (inactive) | -10.7 (active) and -6.18 (inactive) | 4.04 (inactive) and 4.01 (inactive) | 0.48 and 0.622 | 1.84 (inactive) and 1.81 (inactive) | -0.274 and -0.168 | -0.431 and -0.211 | -0.283 and -0.073 | -0.275 and -0.203
CO[C@H]1COC(=O)CC=C[C@@H](C)COC(=O)[C@@H](OCc2ccccc2)C=C[C@@H]1C | -0.773 | 1.86 | -0.213 | -0.68 | -1.02 | -0.212 | 1.14 | -0.971 (inactive) | -0.28 | -0.0994 | 1.47 | -0.744 (inactive) | -1.31 (inactive) | -0.855 (inactive) | -0.404 | 0.973 (inactive) | -0.353 | 2.02 | -0.294 | -0.135
COC(=O)C1=C(C)N(Cc2ccccc2)C2=C3C(=O)CCC[C@@H]3[C@@](O)(C(=O)OC)C(=O)N2[C@@H]1c1ccccc1 | -0.438 and -0.212 | 0.999 and -0.117 | -0.122 and -0.0125 | 0.482 and 0.544 | 0.723 and 0.6 | -0.046 and -0.158 | 0.211 and 0.476 | -0.403 (inactive) and 0.0176 (inactive) | 0.325 and 0.107 | 0.136 and -0.0994 | 0.749 and -0.121 | 0.494 (inactive) and -0.978 (inactive) | -1.66 (inactive) and -4.18 (inactive) | -2.01 (inactive) and -2.52 (inactive) | 0.0102 and 0.0556 | 0.821 (inactive) and 0.754 (inactive) | 0.182 and -0.0863 | 0.637 and 0.433 | 0.602 and -0.239 | -0.177 and 0.108
C[N+](C)(C)CCCCNC(=O)[C@H]1C[C@H]2C(=O)N[C@@H](CCCC[N+](C)(C)C)C(=O)N2[C@H]1c1ccc(O)cc1 | -0.589 and -0.197 | 2 and 1.03 | -0.051 and -0.216 | 0.889 and 0.379 | 0.443 and -0.234 | 0.289 and -0.641 | 1.38 and 0.394 | 0.717 (inactive) and 0.376 (inactive) | -0.142 and 0.287 | 0.21 and -0.134 | 1.54 and 1.55 | 0.877 (inactive) and -0.0113 (inactive) | 0.565 (inactive) and 0.352 (inactive) | -1.16 (inactive) and -1.35 (inactive) | -0.296 and -0.656 | -0.118 (inactive) and 0.0161 (inactive) | -0.171 and -0.214 | 1.73 and 1.84 | 0.97 and 0.969 | 0.0338 and -0.127
C=CCN(CCCCC)C(=O)C(c1cccs1)N(C(=O)/C=C\C(=O)O)c1ccc(CCO)cc1 (stereo not given) | 0.786 and 0.657 | -1.96 and -1.13 | -0.182 and -0.201 | -0.507 and -1.34 | -1.77 and -0.81 | 0.279 and -0.706 | 1.53 and 1.51 | 0.349 (inactive) and 0.348 (inactive) | -0.713 and -0.498 | 0.106 and -0.274 | 0.275 and -0.0988 | 0.472 (inactive) and 0.0638 (inactive) | -0.265 (inactive) and 0.206 (inactive) | 0.499 (inactive) and 0.494 (inactive) | 1.64 and 0.636 | 0.295 (inactive) and -0.109 (inactive) | -0.254 and -0.0927 | -1.9 and -1.27 | -1.01 and -1.02 | -0.309 and -0.313

From PubChem BioAssay
